Source: PubChem BioAssay (EPA / NIEHS)
The source made the active and inactive calls. Rule for the calls: active = hit-call score of the fitted dose curve at least 0.9, where 1 is the maximum; inactive = score below 0.9.

Experiments:
Settings in all cases: mRNA level, 48 h; actives raise or lower the signal
[1] = read-out: Cytochrome P450 3A7 (Homo sapiens) (UniProt P24462); test: LTEA_HepaRG_CYP3A7: Life Technologies and Expression Analysis (LTEA) Assay for CYP3A7 using HepaRG (AID 2283492)
Summary of the method: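 qRT-PCR of CYP3A7 in HepaRG lysates after 48 h treatment; concentration-response (8 points, max 100 uM) analysed bidirectionally relative to 0.5% DMSO controls.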

CYP3A5 (gene 1577) = test: LTEA_HepaRG_CYP3A5: Life Technologies and Expression Analysis (LTEA) Assay for CYP3A5 using HepaRG (AID 2283493)
Summary of the method: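 HepaRG plated 48 h, switched to serum-free induction medium, chemicals added 48 h (max 100 uM, half-log, 0.5% DMSO). RNA isolated; CYP3A5 by TaqMan qRT-PCR. Gain/loss vs DMSO.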

[2] = read-out: Fatty Acid-Binding Protein 1 (FABP1), FABP1 (gene 2168); test: LTEA_HepaRG_FABP1: Life Technologies and Expression Analysis (LTEA) Assay for Fatty Acid-Binding Protein 1 (FABP1) using HepaRG (AID 2283494)
Summary of the method: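 Differentiated human HepaRG cells were exposed in duplicate for 48 h in serum-free induction medium to 8-point half-log concentration series topping at 100 uM in 0.5% DMSO. FABP1 mRNA measured by TaqMan qRT-PCR, normalized to ACTB/GAPDH/POLR2A; bidirectional fit versus DMSO.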

[3] = read-out: Cytochrome P450 4A22 (Homo sapiens) (UniProt Q5TCH4); test: LTEA_HepaRG_CYP4A22: Life Technologies and Expression Analysis (LTEA) Assay for Cytochrome P450 4A22 (CYP4A22) using HepaRG (AID 2283495)
Summary of the method: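 Concentration-response (8 points, max 100 uM, 0.5% DMSO) in human HepaRG liver cells after 48 h exposure. CYP4A22 mRNA by TaqMan qRT-PCR with housekeeping-gene normalization.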

[4] = read-out: Cytochrome P450 7A1 (Homo sapiens) (UniProt P22680); test: LTEA_HepaRG_CYP7A1: Life Technologies and Expression Analysis (LTEA) Assay for Cytochrome P450 7A1 (CYP7A1) using HepaRG (AID 2283496)
Summary of the method: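 HepaRG cells plated 48 h, then switched to serum-free induction medium and exposed in duplicate for 48 h to 8-point half-log series from 100 uM in 0.5% DMSO. CYP7A1 mRNA by qRT-PCR (TaqMan), normalized to ACTB/GAPDH/POLR2A; bidirectional fit versus DMSO.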

[5] = read-out: Glutathione S-Transferase (GSTA2), GSTA2 (gene 2939); test: LTEA_HepaRG_GSTA2: Life Technologies and Expression Analysis (LTEA) Assay for Glutathione S-Transferase (GSTA2) using HepaRG (AID 2283497)
Summary of the method: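 Human HepaRG cells, plated 48 h, then exposed in serum-free induction medium for 48 h to eight half-log concentrations up to 100 uM in 0.5% DMSO, duplicate. GSTA2 mRNA by qRT-PCR, normalized to ACTB/GAPDH/POLR2A; bidirectional fit versus DMSO.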

[6] = read-out: Glutamate-cysteine ligase catalytic (GCLC), GCLC (gene 2729); test: LTEA_HepaRG_GCLC: Life Technologies and Expression Analysis (LTEA) Assay for Glutamate-cysteine ligase catalytic (GCLC) using HepaRG (AID 2283498)
Summary of the method: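 Differentiated human HepaRG cells, plated 48 h then switched to serum-free induction medium, were exposed in duplicate for 48 h to 8 half-log concentrations topping at 100 uM in 0.5% DMSO. GCLC mRNA was quantified by qRT-PCR against ACTB, GAPDH and POLR2A.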

[7] = read-out: growth arrest and DNA damage 45 (GADD45G), GADD45G (gene 10912); test: LTEA_HepaRG_GADD45G: Life Technologies and Expression Analysis (LTEA) Assay for growth arrest and DNA damage 45 (GADD45G) using HepaRG (AID 2283499)
Summary of the method: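 Concentration-response in HepaRG: 48 h dosing, 0.5% DMSO, highest level 100 uM. GADD45G expression by qRT-PCR, normalised to endogenous controls; bidirectional fit to DMSO.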

[8] = read-out: Glutamate-cysteine ligase regulatory (GCLM), GCLM (gene 2730); test: LTEA_HepaRG_GCLM: Life Technologies and Expression Analysis (LTEA) Assay for Glutamate-cysteine ligase regulatory (GCLM) using HepaRG (AID 2283500)
Summary of the method: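 Cells were plated, cultured 48 h, switched to serum-free induction medium, then dosed in duplicate for 48 h at eight half-log concentrations up to 100 uM. RNA was then profiled by qRT-PCR; gain or loss versus DMSO was fitted.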

[9] = read-out: Glutathione S-transferase M3 (GSTM3), GSTM3 (gene 2947); test: LTEA_HepaRG_GSTM3: Life Technologies and Expression Analysis (LTEA) Assay for Glutathione S-transferase M3 (GSTM3) using HepaRG (AID 2283501)
Summary of the method: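 Expression of GSTM3 is determined by qRT-PCR in human liver HepaRG cells treated 48 h with an 8-point half-log range from 100 uM in 0.5% DMSO.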

[10] = read-out: Heat shock 70 kDa protein 1 (HSPA1A), gene 3303; test: LTEA_HepaRG_HSPA1A: Life Technologies and Expression Analysis (LTEA) Assay for Heat shock 70 kDa protein 1 (HSPA1A) using HepaRG (AID 2283502)
Summary of the method: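 Readout is HSPA1A transcript level by microfluidic qRT-PCR, normalized to three housekeeping genes and analysed for gain or loss of signal relative to 0.5% DMSO. Human HepaRG cultures received test chemicals for 48 h at up to 100 uM.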

[11] = read-out: Hypoxia-inducible factor 1-alpha (Homo sapiens) (UniProt Q16665); test: LTEA_HepaRG_HIF1A: Life Technologies and Expression Analysis (LTEA) Assay for Hypoxia-inducible factor 1 (HIF1A) Trancription factor using HepaRG (AID 2283503)
Summary of the method: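 Differentiated HepaRG cells in serum-free induction medium exposed 48 h, in duplicate, to 8-point half-log series from 100 uM in 0.5% DMSO. HIF1A mRNA measured by TaqMan qRT-PCR, normalized to ACTB/GAPDH/POLR2A, fitted bidirectionally versus DMSO.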

[12] = read-out: 3-Hydroxy-3-Methylglutaryl-CoA Synthase 2 (HMGCS2), HMGCS2 (gene 3158); test: LTEA_HepaRG_HMGCS2: Life Technologies and Expression Analysis (LTEA) Assay for 3-Hydroxy-3-Methylglutaryl-CoA Synthase 2 (HMGCS2) using HepaRG (AID 2283504)
Summary of the method: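 This steatosis marker was read as HMGCS2 mRNA change in HepaRG cells treated 48 h with up to 100 uM chemical. Normalisation used housekeeping genes; activity in either direction was fitted relative to 0.5% DMSO vehicle.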

HGF (gene 3082) = test: LTEA_HepaRG_HGF: Life Technologies and Expression Analysis (LTEA) Assay for Hepatocyte Growth Facto (HGF) using HepaRG (AID 2283505)
Summary of the method: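 Using HepaRG monolayers kept in 0.5% DMSO, chemicals were tested in duplicate over eight half-log concentrations from 100 uM for 48 h. Endpoint: HGF mRNA change relative to DMSO, normalized to ACTB/GAPDH/POLR2A.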

[13] = read-out: Insulin Like Growth Factor 1 (IGF1), IGF1 (gene 3479); test: LTEA_HepaRG_IGF1: Life Technologies and Expression Analysis (LTEA) Assay for Insulin Like Growth Factor 1 (IGF1) using HepaRG (AID 2283506)
Summary of the method: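 HepaRG, plated 48 h, then switched to serum-free induction media; test chemical 8-pt half-log from 100 uM (0.5% DMSO), duplicate, 48 h. Lysis in RLT, TaqMan qRT-PCR, norm. ACTB/GAPDH/POLR2A. Bidirectional fit vs DMSO.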

[14] = read-out: Intercellular Adhesion Molecule 1 (ICAM1), ICAM1 (gene 3383); test: LTEA_HepaRG_ICAM1: Life Technologies and Expression Analysis (LTEA) Assay for Intercellular Adhesion Molecule 1 (ICAM1) using HepaRG (AID 2283507)
Summary of the method: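 Using the human liver line HepaRG, compounds are tested in duplicate over 48 h at concentrations up to 100 uM. Expression is determined by TaqMan qRT-PCR, normalized to endogenous controls, and analysed relative to 0.5% DMSO vehicle.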

[15] = read-out: Insulin-like growth factor-binding protein 1 (IGFBP1), IGFBP1 (gene 3484); test: LTEA_HepaRG_IGFBP1: Life Technologies and Expression Analysis (LTEA) Assay for Insulin-like growth factor-binding protein 1 (IGFBP1) using HepaRG (AID 2283508)
Summary of the method: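 HepaRG, 48 h, 8 conc. (max 100 uM, half-log), duplicates, 0.5% DMSO. Readout: TaqMan qRT-PCR, ACTB/GAPDH/POLR2A normalisation. Fit: bidirectional vs DMSO.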

[16] = read-out: Interleukin 6 (IL6), IL6 (gene 3569); test: LTEA_HepaRG_IL6: Life Technologies and Expression Analysis (LTEA) Assay for Interleukin 6 (IL6) using HepaRG (AID 2283509)
Summary of the method: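 Differentiated human HepaRG cells, plated 48 h then switched to serum-free induction medium, were exposed in duplicate for 48 h to eight half-log concentrations up to 100 uM in 0.5% DMSO. IL6 mRNA measured by qRT-PCR, normalized to ACTB/GAPDH/POLR2A.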

[17] = read-out: Interleukin 6 Receptor (IL6R), IL6R (gene 3570); test: LTEA_HepaRG_IL6R: Life Technologies and Expression Analysis (LTEA) Assay for Interleukin 6 Receptor (IL6R) using HepaRG (AID 2283510)
Summary of the method: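 Readout is IL6R transcript level by TaqMan qRT-PCR, normalized to three housekeeping genes and fitted bidirectionally against 0.5% DMSO controls. Human HepaRG cells received chemicals for 48 h in serum-free induction medium, highest concentration 100 uM.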

[18] = read-out: Potassium channel subfamily K member 1 (KCNK1), KCNK1 (gene 3775); test: LTEA_HepaRG_KCNK1: Life Technologies and Expression Analysis (LTEA) Assay for Potassium channel subfamily K member 1 (KCNK1) using HepaRG (AID 2283511)
Summary of the method: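 Differentiated human HepaRG cells in serum-free induction medium were exposed in duplicate for 48 h to 8 half-log concentrations up to 100 uM in 0.5% DMSO. KCNK1 mRNA was measured by TaqMan qRT-PCR, normalized to ACTB, GAPDH and POLR2A, and fitted bidirectionally versus DMSO.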

Measured: outcome

Hypoxia-inducible factor 1-alpha (Homo sapiens), sequence (Q16665 whole entry, looked up): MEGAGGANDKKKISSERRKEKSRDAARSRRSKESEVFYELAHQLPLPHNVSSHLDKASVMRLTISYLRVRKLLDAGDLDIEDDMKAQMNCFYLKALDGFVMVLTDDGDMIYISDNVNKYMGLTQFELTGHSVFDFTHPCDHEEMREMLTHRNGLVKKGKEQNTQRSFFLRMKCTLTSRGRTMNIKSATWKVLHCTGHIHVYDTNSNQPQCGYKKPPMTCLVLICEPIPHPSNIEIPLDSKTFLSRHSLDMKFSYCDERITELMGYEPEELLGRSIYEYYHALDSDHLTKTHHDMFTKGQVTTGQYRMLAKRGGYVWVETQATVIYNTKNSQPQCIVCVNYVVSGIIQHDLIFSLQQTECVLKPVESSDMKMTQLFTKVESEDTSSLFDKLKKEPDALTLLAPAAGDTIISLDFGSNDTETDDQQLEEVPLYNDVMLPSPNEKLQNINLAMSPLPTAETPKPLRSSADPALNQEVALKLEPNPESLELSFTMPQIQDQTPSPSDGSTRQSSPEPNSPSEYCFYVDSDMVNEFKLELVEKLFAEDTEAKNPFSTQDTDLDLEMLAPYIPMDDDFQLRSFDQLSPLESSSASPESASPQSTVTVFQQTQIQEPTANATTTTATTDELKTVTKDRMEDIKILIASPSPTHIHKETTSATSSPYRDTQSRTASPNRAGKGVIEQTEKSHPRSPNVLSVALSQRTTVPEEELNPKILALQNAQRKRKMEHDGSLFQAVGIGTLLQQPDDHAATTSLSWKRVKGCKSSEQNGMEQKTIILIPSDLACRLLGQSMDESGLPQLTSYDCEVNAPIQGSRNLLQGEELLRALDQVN
Cytochrome P450 3A7 (Homo sapiens), sequence (P24462 whole entry, looked up): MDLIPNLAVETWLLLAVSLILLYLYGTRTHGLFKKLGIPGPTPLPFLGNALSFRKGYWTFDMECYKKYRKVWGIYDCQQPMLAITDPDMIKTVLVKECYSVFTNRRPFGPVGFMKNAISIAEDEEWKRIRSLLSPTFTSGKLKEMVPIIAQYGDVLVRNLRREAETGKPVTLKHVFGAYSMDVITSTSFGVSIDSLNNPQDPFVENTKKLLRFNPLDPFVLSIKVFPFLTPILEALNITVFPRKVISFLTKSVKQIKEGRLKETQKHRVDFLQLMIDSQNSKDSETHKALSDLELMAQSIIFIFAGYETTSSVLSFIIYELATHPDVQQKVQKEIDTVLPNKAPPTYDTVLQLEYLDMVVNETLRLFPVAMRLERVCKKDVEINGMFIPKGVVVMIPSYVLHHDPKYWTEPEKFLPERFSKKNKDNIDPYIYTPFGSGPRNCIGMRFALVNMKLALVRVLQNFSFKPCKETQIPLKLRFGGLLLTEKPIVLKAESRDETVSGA

O=C(O)c1ccc([N+](=O)[O-])cc1
inactive: all assays above
